Reference: PubChem BioAssay (NCATS)
Inconclusive results are not listed. A call without a number means that no potency is given here. A number with no mark means an inactive call. The source made the active and inactive calls. Calls follow the shape of the dose curve; as a rule, active = well fitted curve in the direction sought with a large enough effect; inconclusive = small, poorly fitted or top-dose-only effect, or another doubt; inactive = no such curve, though single readings can be large; an effect the other way counts as inactive or inconclusive.

Key:
[1] = molecular target: ATP-dependent 6-phosphofructokinase (Trypanosoma brucei brucei) (UniProt O15648); assay: qHTS Assay to Find Inhibitors of T. brucei phosphofructokinase: hit validation (AID 492961);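 also: luminescence reports ADP formed as PFK phosphorylates fructose-6-phosphate with ATP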; conditions: T. brucei PFK, ADP-Glo luminescence; series mostly up to 51.4 µM
Method in brief: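 Measures ADP output of PFK (1.25 nM) at 0.1 mM ATP, 0.5 mM F6P, pH 8.0 TEA buffer with 5 mM MgCl2. No-enzyme wells define full inhibition; uninhibited enzyme wells define zero.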

[2] = molecular target: Luciferin 4-monooxygenase (Photinus pyralis) (UniProt P08659); assay: Biochemical firefly luciferase enzyme assay for NPC (AID 624030);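 also: purified P. pyralis luciferase at 10 nM with luciferin and ATP substrate; nearly all actives have a fitted effect of over 70% in size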; conditions: purified P. pyralis luciferase, luminescence, 5 min; series mostly up to 58.6 µM
Method in brief: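 Direct inhibition of firefly luciferase enzyme (10 nM final, 50 mM Tris Acetate) assessed by luminescence within 5 minutes. Percent activity scaled between DMSO and PTC124 positive control, with concentration-effect curves classified by fit quality and response.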

[3] = qHTS profiling for inhibitors of Plasmodium falciparum proliferation (AID 504749); also: nearly all actives have a fitted effect of over 60% in size; also: potency is read from the fitted curve at half-maximal effect; conditions: P. falciparum in erythrocytes, SYBR Green DNA, 72 h, at 28.7 µM (top of the series)
Method in brief: (§1)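 Three-day growth assay of blood-stage parasites in erythrocytes (0.3% parasitemia, 2.5% hematocrit) at 37 C, 5% CO2, quantified by SYBR Green DNA staining after overnight detergent lysis.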

CP192 = assay: as above; conditions: P. falciparum in erythrocytes, SYBR Green DNA, 72 h; series mostly up to 28.7 µM
Method in brief: as §1

CP329 = assay: as above; conditions: P. falciparum in erythrocytes, SYBR Green DNA, 72 h; series mostly up to 28.7 µM
Method in brief: as §1

Dd2 = assay: as above; conditions: P. falciparum in erythrocytes, SYBR Green DNA, 72 h; series mostly up to 28.7 µM
Method in brief: as §1

FAB9 = assay: as above; conditions: P. falciparum in erythrocytes, SYBR Green DNA, 72 h; series mostly up to 28.7 µM
Method in brief: as §1

PC49 = assay: as above; conditions: P. falciparum in erythrocytes, SYBR Green DNA, 72 h; series mostly up to 28.7 µM
Method in brief: as §1

CP201 = assay: as above; conditions: P. falciparum in erythrocytes, SYBR Green DNA, 72 h; series mostly up to 28.7 µM
Method in brief: as §1

CP262 = assay: as above; conditions: P. falciparum in erythrocytes, SYBR Green DNA, 72 h; series mostly up to 28.7 µM
Method in brief: as §1

CP269 = assay: as above; conditions: P. falciparum in erythrocytes, SYBR Green DNA, 72 h; series mostly up to 28.7 µM
Method in brief: as §1

CP286 = assay: as above; conditions: P. falciparum in erythrocytes, SYBR Green DNA, 72 h; series mostly up to 28.7 µM
Method in brief: as §1

CP315 = assay: as above; conditions: P. falciparum in erythrocytes, SYBR Green DNA, 72 h; series mostly up to 28.7 µM
Method in brief: as §1

CP325 = assay: as above; conditions: P. falciparum in erythrocytes, SYBR Green DNA, 72 h; series mostly up to 28.7 µM
Method in brief: as §1

CP203 = assay: as above; conditions: P. falciparum in erythrocytes, SYBR Green DNA, 72 h; series mostly up to 28.7 µM
Method in brief: as §1

Sequence of ATP-dependent 6-phosphofructokinase (Trypanosoma brucei brucei) (O15648 whole entry, looked up): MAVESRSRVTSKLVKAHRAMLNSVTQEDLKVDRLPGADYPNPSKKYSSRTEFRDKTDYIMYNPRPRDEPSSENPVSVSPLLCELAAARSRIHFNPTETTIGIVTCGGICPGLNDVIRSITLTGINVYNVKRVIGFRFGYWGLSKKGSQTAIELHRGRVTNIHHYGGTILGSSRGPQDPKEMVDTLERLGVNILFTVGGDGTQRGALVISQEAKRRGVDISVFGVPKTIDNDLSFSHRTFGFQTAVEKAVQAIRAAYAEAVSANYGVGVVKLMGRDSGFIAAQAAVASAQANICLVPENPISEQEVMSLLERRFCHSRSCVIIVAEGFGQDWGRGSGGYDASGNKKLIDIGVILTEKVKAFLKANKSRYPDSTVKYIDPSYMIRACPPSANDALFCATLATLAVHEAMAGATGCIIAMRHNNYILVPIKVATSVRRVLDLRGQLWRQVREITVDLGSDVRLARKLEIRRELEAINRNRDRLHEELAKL
Sequence of Luciferin 4-monooxygenase (Photinus pyralis) (P08659 whole entry, looked up): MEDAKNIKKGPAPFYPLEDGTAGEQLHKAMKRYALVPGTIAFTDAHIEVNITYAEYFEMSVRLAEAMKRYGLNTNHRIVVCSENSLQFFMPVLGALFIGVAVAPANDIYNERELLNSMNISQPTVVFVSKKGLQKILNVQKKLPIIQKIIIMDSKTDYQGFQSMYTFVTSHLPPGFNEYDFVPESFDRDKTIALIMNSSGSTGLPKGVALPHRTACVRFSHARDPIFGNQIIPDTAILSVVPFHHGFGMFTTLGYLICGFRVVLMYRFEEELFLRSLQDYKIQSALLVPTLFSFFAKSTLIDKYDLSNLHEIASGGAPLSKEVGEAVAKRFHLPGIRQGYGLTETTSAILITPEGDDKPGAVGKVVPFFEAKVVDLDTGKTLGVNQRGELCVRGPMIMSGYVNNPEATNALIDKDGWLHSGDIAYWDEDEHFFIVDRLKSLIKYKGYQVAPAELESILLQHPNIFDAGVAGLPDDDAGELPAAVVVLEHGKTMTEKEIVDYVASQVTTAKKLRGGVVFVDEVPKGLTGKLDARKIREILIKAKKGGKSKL

SMILES	Potency [1]	Potency [2]	activity, negative = inhibition ([3]; parasite line B)	Potency (CP192)	Potency (CP329)	Potency (Dd2)	Potency (FAB9)	Potency (PC49)	Potency (CP201)	Potency (CP262)	Potency (CP269)	Potency (CP286)	Potency (CP315)	Potency (CP325)	activity, negative = inhibition ([3]; parasite line A)	Potency (CP203)
C=C1CC2C3C=C(C)C4=CC(=O)CCC4(C)C3CCC2(C)[C@@]1(OC(C)=O)C(C)=O (stereo partly drawn)	inactive	inactive	-26.9%	inactive	inactive	inactive	inactive	inactive								
C[C@@H]1CC2[C@@H]3C[C@H](F)C4=CC(=O)C(Cl)=C[C@]4(C)[C@@]3(F)[C@H](O)C[C@]2(C)[C@@]1(O)C(=O)CO (stereo partly drawn)	inactive	inactive		inactive	inactive	inactive	inactive	inactive	inactive	inactive	inactive	inactive	inactive	inactive		
CC[C@H]1OC(=O)[C@H](C)C(=O)[C@H](C)[C@@H](OC2O[C@H](C)C[C@H](N(C)C)[C@@H]2O)[C@@](C)(OC)C[C@@H](C)C(=O)[C@@H](C)C2N(CCCCn3cnc(-c4cccnc4)c3)C(=O)O[C@@]21C (stereo partly drawn)	inactive	inactive		inactive	inactive		inactive	inactive	inactive	inactive	inactive	inactive	inactive	inactive	-28.5%	inactive
CCC1OC(=O)C[C@@H](O)[C@H](C)[C@@H](OC2OC(C)CC(N(C)C)C2O)[C@@H](CC=O)C[C@@H](C)C(=O)/C=C/[C@]2(C)OC2C1C (stereo partly drawn)	inactive	inactive				1 µM (active)	inactive					1.12 µM (active)				
Oc1cc2cc(CCN3CCN(c4nsc5ccccc45)CC3)c(Cl)cc2[nH]1	inactive	inactive	-29.2%	inactive	inactive	inactive	inactive	inactive	inactive	inactive	inactive		inactive	inactive		inactive
CCC(C)C(N)C(=O)O (stereo not drawn)	inactive	inactive	-1.6%	inactive	inactive	inactive	inactive	inactive	inactive	inactive	inactive	inactive	inactive	inactive		inactive
CCCCC(=O)OC1CCC2C3CCc4cc(O)ccc4C3CC[C@]12C (stereo partly drawn)	inactive	inactive		inactive	inactive		inactive	inactive	inactive	inactive	inactive	inactive	inactive	inactive	-29.6%	inactive
OCC(O)C(O)C(O)C(O)CO (stereo not drawn)	inactive	inactive	7.82%	inactive	inactive	inactive	inactive	inactive	inactive	inactive	inactive	inactive	inactive	inactive		inactive
CN(C)CC[C@@](O)(c1ccccc1)c1ccccc1Cl	inactive	inactive				2 µM (active)	inactive			inactive	12 µM (active)	7.94 µM (active)		7.57 µM (active)	-12.9%	
Cc1cncc(C(=O)O)[n+]1[O-]	inactive	inactive		inactive	inactive	inactive	inactive	inactive	inactive	inactive	inactive	inactive	inactive	inactive		
C=CCN1CC(C(=O)N(CCCN(C)C)C(=O)NCC)CC2c3cccc4[nH]cc(c34)CC21 (stereo not drawn)	inactive		-28.9%	inactive	inactive	8.91 µM (active)	inactive	inactive	inactive	inactive	inactive	12.6 µM (active)	inactive	inactive		
